# Test results: PubChem BioAssay (Tox21)
# Inconclusive results are not listed. The source made the active and inactive calls. The call rests on the fitted dose curve.
# Assay: qHTS assay for small molecule agonists of the antioxidant response element (ARE) signaling pathway - cell viability counter screen (AID 743203); further: nearly all actives have a fitted effect of over 55% in size
# Details: ARE-bla HepG2 viability, CellTiter-Glo luminescence, 16 h; series mostly up to 73.3 µM; viability change, negative = cytotoxic: at the top concentration
# Source text: National Center for Advancing Translational Sciences [NCATS]
# NIH Chemical Genomics Center [NCGC]
# U.S. Environmental Protection Agency [EPA]
# National Institutes of Environmental Health Sciences [NIEHS]
# National Toxicology Program [NTP]
# U.S. Food and Drug Administration [FDA]
# Oxidative stress has been implicated in the pathogenesis of a variety of diseases ranging from cancer to neurodegeneration. The antioxidant response element (ARE) signaling pathway plays an important role in the amelioration of oxidative stress. The CellSensor ARE-bla HepG2 cell line (Invitrogen) can be used for analyzing the Nrf2/antioxidant response signaling pathway. Nrf2 (NF-E2-related factor 2) and Nrf1 are transcription factors that bind to AREs and activate these genes. The CellSensor ARE-bla Hep G2 cell line contains a beta-lactamase reporter gene under control of the Antioxidant Response Element (ARE) stably integrated into HepG2 cells. The activation of the report gene under culture conditions can be detected by fluorescence intensity. This cell line has been used to screen the Tox21 10K compound library to identify agonists that induce oxidative stress. The cytotoxicity of the Tox21 compound library against the ARE-bla cell line was tested in parallel by measuring the cell viability using CellTiter-Glo assay (Promega, Madison, WI) in the same wells.
# Tox21 Assay Protocol Summary:
# ARE-bla HepG2 cells were dispensed at 2,000 cells/5 ul/well in 1536-well white wall/solid bottom plates using a Multidrop Combi (ThermoFisher Scientific, Waltham, MA) dispenser. After the assay plates were incubated at 37C/5% CO2 for 5 hrs, 23 nL of compounds dissolved in DMSO, positive controls or DMSO only was transferred to the assay plate by a pintool work station (Kalypsys, San Diego, CA). The plates were incubated at 37C/5% CO2 for 16 hrs, followed by addition of 4 ul/well of CellTiter-Glo reagent into the assay plates using a Flying Reagent Dispenser (Aurora Discovery, San Diego, CA). After 30 min incubation at room temperature, the luminescence intensity in the assay plates was measured using a ViewLux (PerkinElmer, Shelton, CT) plate reader.
# On the % scale 0 is the no-effect control and ±100 the full control effect.
row,SMILES,"viability change, negative = cytotoxic"
1,CC(C)CCCC(C)CC=O (stereo not given),-9.29% (inactive)
2,CCN(CC)C(=O)C1CN2CCc3cc(OC)c(OC)cc3C2CC1OC(C)=O (stereo not given),-5.72% (inactive)
3,CCNC(=O)NCCCOc1cccc(CN2CCCCC2)c1,2.46% (inactive)
4,Nc1ccc(S(=O)(=O)NC(=O)c2ccccc2)cc1,-15.3% (inactive)
5,Cc1ccccc1N1CCN(CCc2nnc3n2CCCC3)CC1,-1.25% (inactive)
6,CCC(C)(CCC(C)C)C(=O)[O-].CCC(C)(CCC(C)C)C(=O)[O-].[Zn+2] (stereo not given),3.81% (inactive)
7,CC(C)COC(=O)COc1ccc(Cl)cc1Cl,8.76% (inactive)
8,C=CCOCC(O)CCl (stereo not given),16.9% (inactive)
9,CCOC(=O)OCC/C(SC(=O)OCC)=C(\C)N(C=O)Cc1cnc(C)nc1N,0.0772% (inactive)
10,CC(=O)c1ccc2c(c1)CCCC2,-16.2% (inactive)
11,CCC(C)N (stereo not given),6.8% (inactive)
12,O=C(O)c1ccccc1C(=O)OCc1ccccc1,1.34% (inactive)
13,O=c1[nH]c(=O)c2ccccc2o1,-1.93% (inactive)
14,SCCSCCS,14.3% (inactive)
15,Cc1nc2n(c(=O)c1CCN1CCC(C(=O)c3ccc(F)cc3)CC1)CCS2,1.22% (inactive)
16,O=S1(=O)CCCC1,-2.07% [at 94.8 µM] (inactive)
17,Nc1cc(Cl)cc(S(=O)(=O)O)c1O,-13.6% [at 94.8 µM] (inactive)
18,CCC(CO)CO,-4.31% (inactive)
19,O=C1c2ccccc2-c2ccccc21,-16% [at 94.8 µM] (inactive)
20,O=C1NC2NC(=O)NC2N1 (stereo not given),-6.04% (inactive)

row,SMILES,"viability change, negative = cytotoxic"
1,Cc1ccccc1C,-7.63% [at 94.8 µM] (inactive)
2,CCCOCCOCCOCCO,-1.29% (inactive)
3,CCC(O)C(C)(C)C (stereo not given),5.93% [at 94.8 µM] (inactive)
4,COc1cc2c3cc1Oc1cc(ccc1O)C[C@@H]1c4c(cc(OC)c(O)c4Oc4ccc(cc4)C[C@@H]3N(C)CC2)CC[N+]1(C)C,-3.21% (inactive)
5,CC(=O)OC(C)(C)Cc1ccccc1,8.83% (inactive)
6,CC1CCC(C(C)(C)S)C(=O)C1 (stereo not given),-4.42% (inactive)
7,C/C=C(\C)C(=O)OCC/C=C\CC,13.3% (inactive)
8,CCNC(=O)/C=C/c1cccc(Br)c1,0.284% (inactive)
9,C[C@H]1O[C@H](O[C@H]2[C@H](O)[C@@H](O)[C@@H](O[C@H]3[C@H](O)[C@@H](O)[C@H](O)O[C@@H]3CO)O[C@@H]2CO)[C@H](O)[C@@H](O)[C@@H]1N[C@H]1C=C(CO)[C@@H](O)[C@H](O)[C@H]1O,-1.25% (inactive)
10,COc1ccc(/C=N/NC(=O)c2ccncc2)cc1OC,9.1% (inactive)
11,Cc1cc(C)cc([N+](=O)[O-])c1,10.8% [at 94.8 µM] (inactive)
12,CNCc1ccccc1,7.35% (inactive)
13,O=C(CN1CCN(Cc2ccc3c(c2)OCO3)CC1)N1c2ccccc2Sc2ccccc21,1.42% (inactive)
14,CC1(N)CCC(C(C)(C)N)CC1 (stereo not given),5.5% (inactive)
15,CCc1nccnc1C,7.18% (inactive)
16,c1ccccc1,5.41% (inactive)
17,Cc1cccc(NC(=S)N(C)C)c1,3.76% (inactive)
18,CC(C)SCc1ccco1,11.7% [at 34.3 µM] (inactive)
19,O=c1[nH]c(=O)c2[nH]c(=O)[nH]c2[nH]1,8.26% [at 8.36 µM] (inactive)
20,O=CO,-3% [at 8.36 µM] (inactive)
